# Measurements published in PubChem BioAssay (EPA / NIEHS).
# Several values for one entry are separate records, joined by “and”; a condition that tells them apart may be missing. Identical values can stand only once. Records with an inconclusive call do not appear. Some structures have more than one record in an assay (separate samples or runs), and their calls can disagree. Activity calls are given as the source filed them. Rule for the calls, unless noted: active = hit-call score of the fitted dose curve at least 0.9, where 1 is the maximum; inactive = score below 0.9.
# Columns and labels:
# [1] = CCTE_Mundy_HCI_hNP1_Pro_ResponderAvgInten: CCTE's Proliferation Assay in human neuroprogenitor cells, Mundy Lab (AID 2284224; active = hit-call score of the fitted dose curve at least 0.9, where 1 is the maximum;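 note: human neural progenitor cells hNP1 derived from WA09 embryonic stem cells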)
# How it was run: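 Proliferation was scored as BrdU labelling intensity in human neural progenitors derived from WA09 embryonic cells, measured 26.25 hours after chemical dosing. Activity was fitted relative to DMSO.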
# [2] = TAMU_HCS_1.5hr_SingleDonor1434_Cytotoxicity: Cytotoxicity Assessment using High-content Screening (HCS) Fluorescent Imaging for the Texas A&M University (TAMU) 1.5-hr Human Induced Pluripotent Stem Cell (iPSC)-derived Cardiotoxicity Assay (AID 2284234; active = hit-call score of the fitted dose curve at least 0.9, where 1 is the maximum)
# How it was run: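 Nuclear counts from Hoechst 33342 imaging define cytotoxicity here, with EC10 (10% cell-count loss relative to DMSO) as point of departure. iPSC cardiomyocytes received 0.2-100 uM test chemical in 0.5% DMSO for 1.5 h at 37 C.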
# [3] = BSK_BT_PBMCCytotoxicity: PBMC Cytotoxicity Assessment in the BioMAP Diversity Plus: BT Assay (AID 2284225); conditions: primary human B cells with PBMC;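 note: PBMC viability measured by Alamar Blue dye reduction fluorescence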
# How it was run: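 Viability by Alamar Blue reduction (6 h, ex/em 546/580 nm) after 90 h culture of SEB/TSST-1-activated PBMC (20 ng/mL each) given compound 1 h before activation. DMSO served as baseline for curve fitting.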
# [4] = read-out: Secreted IgG (sIgG), gene 3500; assay: BSK_BT_sIgG: BioMAP Diversity Plus: BT Assay for Secreted IgG (sIgG) Biomarker Activity (AID 2284226); conditions: primary human B cells with PBMC
# How it was run: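 Cells (B cells with peripheral blood mononuclear cells) are dosed, cultured 24 h, then supernatant IgG is measured by ELISA. DMSO serves as negative control; curves are fitted for signal increase.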
# [5] = BSK_BT_Bcell_Proliferation: Viability Assessment in the BioMAP Diversity Plus: BT Assay for B cell Proliferation (AID 2284227); conditions: primary human B cells with PBMC
# How it was run: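 Human B cells co-cultured with PBMC were dosed with test chemicals and relative cell number was quantified by SRB staining at 72 h. Cells were fixed in 10% TCA, stained with 0.1% SRB and read at 560 nm. Activity was fitted in the positive direction against DMSO.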
# [6] = read-out: Interleukin 6 (IL6), IL6 (gene 3569); assay: BSK_BT_xIL6: BioMAP Diversity Plus: BT Assay for Interleukin 6 (IL6) Biomarker Activity (AID 2284228); conditions: primary human B cells with PBMC
# How it was run: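 Human B cell plus PBMC co-culture exposed to test chemical for 24 h; secreted IL-6 quantified by Luminex xMAP bead assay. Activity fitted in the positive direction against DMSO as negative control and baseline.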
# [7] = read-out: Tumor necrosis factor (Homo sapiens) (UniProt P01375); assay: BSK_BT_xTNFa: BioMAP Diversity Plus: BT Assay for Tumor necrosis factor alpha (TNF-alpha) Biomarker Activity (AID 2284230); conditions: primary human B cells with PBMC
# How it was run: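 B cells with PBMC in co-culture, dosed and sampled at 24 h; secreted TNF-alpha measured by Luminex xMAP bead assay. Activity fitted in the gain direction against DMSO as negative control and baseline.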
# [8] = read-out: Vascular cell adhesion molecule 1 (VCAM1), VCAM1 (gene 7412); assay: BSK_MyoF_VCAM1: BioMAP Diversity Plus: MyoF Assay for Vascular cell adhesion molecule 1 (VCAM1) Biomarker Activity (AID 2284231); conditions: primary human lung fibroblasts
# How it was run: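 Primary human lung fibroblasts were dosed with test chemical for 24 h, then cell-surface VCAM-1 was measured by ELISA. Activity was fitted in the positive direction against DMSO as negative control and baseline.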
# [9] = UKN4_HCS_LUHMES_cell_viability: Viability Assessment in the University of Konstanz (UKN) Leist Lab Neurite Outgrowth Assay in human LUHMES cells (UKN4) (AID 2284232)
# How it was run: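 Cells switched to differentiation medium at day 0, replated on day 2 in medium lacking cAMP and GDNF, and compound-treated once attached. Live staining began 23.5 h later, imaging followed at 24 h.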
# [10] = UKN2_HCS_IMR90_cell_viability: Viability Assessment in the University of Konstanz (UKN) Leist Lab Neural Crest Cell Migration Assay in human induced IMR90 Pluripotent Stem Cells (UKN2) (AID 2284233);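 note: cells exposed to compound for 24 h after a 24 h migration phase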
# How it was run: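 After calcein-AM/Hoechst staining, viability is quantified by high-content fluorescence imaging, relative to DMSO, in iPSC (IMR90)-derived neural crest cells. Exposure lasts 24 h, starting after a 24 h migration period on PLO/laminin/fibronectin coating.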
# Chain of Tumor necrosis factor (Homo sapiens) (P01375 whole entry, looked up): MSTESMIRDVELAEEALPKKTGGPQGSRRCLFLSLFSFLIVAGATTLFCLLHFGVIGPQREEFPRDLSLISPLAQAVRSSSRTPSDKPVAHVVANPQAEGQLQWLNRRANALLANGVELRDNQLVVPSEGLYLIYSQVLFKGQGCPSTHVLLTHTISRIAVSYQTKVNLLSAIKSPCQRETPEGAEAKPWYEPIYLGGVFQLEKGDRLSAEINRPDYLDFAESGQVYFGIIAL
compound,measurement,setting,value
O=C1NS(=O)(=O)c2ccccc21,outcome,[1],inactive
same,outcome,[2],inactive
O=C1OC2(c3ccccc31)c1cc(I)c(O)c(I)c1Oc1c2cc(I)c(O)c1I,outcome,[3],inactive
same,outcome,[4],inactive
same,outcome,[5],inactive
same,outcome,[6],inactive
same,outcome,[7],inactive
same,AC50,[8],9.09 µM (active)
Cc1ccc(C(=O)c2ccccc2)cc1,outcome,[3],inactive
same,outcome,[4],inactive
same,outcome,[5],inactive
same,outcome,[6],inactive
same,outcome,[7],inactive
same,AC50,[8],31.4 µM (active)
CN(C)c1ccc(C(=C2C=CC(=[N+](C)C)C=C2)c2ccccc2)cc1,AC50,[3],993 nM (active)
same,AC50,[4],0.227 µM (active)
same,AC50,[5],0.248 µM (active)
same,AC50,[6],1.13 µM (active)
same,AC50,[7],0.805 µM (active)
same,AC50,[8],0.0764 µM (active)
Nc1ccn([C@@H]2O[C@H](CO)[C@@H](O)C2O)c(=O)n1 (stereo partly specified),AC50,[1],0.0896 µM (active)
same,outcome,[9],inactive
same,outcome,[10],inactive
COC1=CC(=O)C[C@@H](C)[C@]12Oc1c(Cl)c(OC)cc(OC)c1C2=O,outcome,[3],inactive
same,AC50,[4],30.9 µM (active)
same,AC50,[5],37.3 µM (active)
same,outcome,[6],inactive
same,AC50,[7],20 µM (active)
same,outcome,[8],inactive
COc1cccc(O)c1,outcome,[3],inactive
same,outcome,[4],inactive
same,outcome,[5],inactive
same,outcome,[6],inactive
same,outcome,[7],inactive
same,outcome,[8],inactive
O=C(NCc1ncc(C(F)(F)F)cc1Cl)c1c(Cl)cccc1Cl,outcome,[3],inactive
same,AC50,[4],9.52 µM (active)
same,AC50,[5],20 µM (active)
same,AC50,[6],20 µM (active)
same,AC50,[7],20 µM (active)
same,outcome,[8],inactive
CCCCC(CC)C(=O)OCCOCCOCCOCCOC(=O)C(CC)CCCC (stereo unspecified),outcome,[3],inactive
same,AC50,[4],25.2 µM (active)
same,AC50,[5],28.4 µM (active)
same,AC50,[6],0.016 µM (active)
same,AC50,[7],0.016 µM (active)
same,outcome,[8],inactive
CN(Cc1cnc2nc(N)nc(N)c2n1)c1ccc(C(=O)N[C@@H](CCC(=O)O)C(=O)O)cc1,outcome,[3],inactive
same,AC50,[4],662 nM (active) and 100 nM (active)
same,AC50,[5],855 nM (active) and 43.4 nM (active)
same,outcome,[6],inactive
same,outcome,[7],inactive
same,outcome,[8],inactive
O=C(CC(=O)C(F)(F)C(F)(F)C(F)(F)F)c1cccs1,outcome,[1],inactive
same,AC50,[3],45 µM (active) and 39 µM (active)
same,AC50,[4],19 µM (active) and 20.1 µM (active)
same,AC50,[5],43 µM (active) and 40.8 µM (active)
same,AC50,[6],29.8 µM (active) and 22.1 µM (active)
same,AC50,[7],35.6 µM (active) and 39.6 µM (active)
same,outcome,[8],inactive
Clc1ccc(Nc2nnc(Cc3ccncc3)c3ccccc23)cc1,outcome,[3],inactive
same,AC50,[4],6.52 µM (active)
same,outcome,[5],inactive
same,AC50,[6],8.4 µM (active)
same,outcome,[7],inactive
same,outcome,[8],inactive
CC(=O)Nc1ccc(O)cc1,outcome,[1],inactive
CC(C)c1c(C(=O)Nc2ccccc2)c(-c2ccccc2)c(-c2ccc(F)cc2)n1CC[C@@H](O)C[C@@H](O)CC(=O)O,outcome,[1],inactive
same,outcome,[10],inactive
O=P(O)(O)CCC(F)(F)C(F)(F)C(F)(F)C(F)(F)C(F)(F)C(F)(F)C(F)(F)C(F)(F)F,outcome,[3],inactive
same,outcome,[4],inactive
same,AC50,[5],30 µM (active) and 53.9 µM (active)
same,outcome,[6],inactive
same,AC50,[7],30 µM (active)
same,outcome,[7],inactive
same,outcome,[8],inactive
O=P(O)(O)CCC(F)(F)C(F)(F)C(F)(F)C(F)(F)C(F)(F)C(F)(F)F,AC50,[3],12200 nM (active)
same,outcome,[3],inactive
same,outcome,[4],inactive
same,outcome,[5],inactive
same,outcome,[6],inactive
same,outcome,[7],inactive
same,outcome,[8],inactive
OCC(F)(F)C(F)(F)C(F)(F)C(F)(F)C(F)(F)C(F)(F)C(F)(F)C(F)(F)C(F)(F)C(F)(F)C(F)(F)F,outcome,[1],inactive
same,AC50,[3],65.5 nM (active)
same,outcome,[3],inactive
same,outcome,[4],inactive
same,AC50,[5],174 nM (active) and 835 nM (active)
same,outcome,[6],inactive
same,outcome,[7],inactive
same,outcome,[8],inactive
O=C(O)CCC(F)(F)C(F)(F)C(F)(F)C(F)(F)C(F)(F)F,outcome,[3],inactive
same,AC50,[4],30 µM (active)
same,outcome,[4],inactive
same,AC50,[5],6.31 µM (active)
same,outcome,[5],inactive
same,outcome,[6],inactive
same,outcome,[7],inactive
same,outcome,[8],inactive
O=S(=O)(O)C(F)(F)C(F)(F)C(F)(F)C(F)(F)C(F)(F)C(F)(F)C(F)(F)C(F)(F)C(F)(F)C(F)(F)F,outcome,[3],inactive
same,outcome,[4],inactive
same,outcome,[5],inactive
same,outcome,[6],inactive
same,outcome,[7],inactive
same,outcome,[8],inactive
O=C(O)CCC(F)(F)C(F)(F)C(F)(F)C(F)(F)C(F)(F)C(F)(F)F,AC50,[3],23600 nM (active)
same,outcome,[3],inactive
same,AC50,[4],14 µM (active) and 36.7 µM (active)
same,outcome,[4],inactive
same,outcome,[5],inactive
same,outcome,[6],inactive
same,AC50,[7],36.5 µM (active)
same,outcome,[7],inactive
same,outcome,[8],inactive
C=CC(=O)OCCC(F)(F)C(F)(F)C(F)(F)C(F)(F)C(F)(F)C(F)(F)C(F)(F)C(F)(F)F,outcome,[3],inactive
same,outcome,[4],inactive
same,outcome,[5],inactive
same,outcome,[6],inactive
same,outcome,[7],inactive
same,outcome,[8],inactive
O=C(O)C(F)(F)OC(F)(F)C(F)(F)OC(F)(F)C(F)(F)OC(F)(F)C(F)(F)C(F)(F)C(F)(F)F,outcome,[3],inactive
same,AC50,[4],42.5 µM (active) and 34.9 µM (active)
same,outcome,[5],inactive
same,AC50,[6],43.1 µM (active) and 52.8 µM (active)
same,AC50,[7],48.6 µM (active) and 53.5 µM (active)
same,AC50,[8],12.5 µM (active) and 12.3 µM (active)
